# Where a name gives a salt, the structure may show the parent alone. ± gives the standard deviation of the averaged measurements.
# Key:
# Test in all cases: growth (OD600 after 10 h); higher = more growth (less inhibition)
# [1] = tested on: E. coli TESEC Alr+ wild-type control; settings: compound 0.1 mM; raw OD600 reference: median of DMSO wells 0.241, cell-free background 0.041
# Method: (§1)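 TESEC Mtb Alr E. coli, or the Alr+ wild-type control, in 384-well plates with Prestwick library compounds at 0.1 mM and 1% DMSO, across arabinose induction levels of 1E3 to 1E7 nM. Growth is read as OD600 after 10 h at 37 °C in triplicate biological replicates.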
# [2] = tested on: E. coli TESEC Mtb Alr; settings: compound 0.1 mM
# Method: as §1
# [3] = tested on: E. coli TESEC Mtb Asd; settings: compound 0.1 mM
# Method: (§2)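 TESEC E. coli strains in which the native enzyme is deleted and replaced by arabinose-inducible Mtb Asd, DapB, CysH or TrpD, each grown in its selective medium. Strains were screened against the Prestwick library at 0.1 mM and 1% DMSO in 384-well format at low and high arabinose induction. Growth is read as OD600 after 10 h in triplicate.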
# [4] = tested on: E. coli TESEC Mtb DapB; settings: compound 0.1 mM
# Method: as §2
# [5] = tested on: E. coli TESEC Alr+ wild-type control; settings: compound 0.1 mM; raw OD600 reference: median of DMSO wells 0.49, cell-free background 0.052
# Method: (§3)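 TESEC Mtb Alr E. coli (ΔaraC ΔtolC ΔentC Δalr ΔdadX, arabinose-inducible Mtb Alr) or the Alr+ wild-type control strain, grown in defined M9-fructose medium without D-alanine in 96-well plates with Prestwick library compounds at 0.1 mM and 1% DMSO. Low Alr induction is 0.1 µM arabinose and high induction is 10 mM arabinose.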
# [6] = tested on: E. coli TESEC Mtb Alr; settings: compound 0.1 mM; remark: listed apart in the source
# Method: as §3
# [7] = arabinose 1000 nM, raw OD600 reference: median of DMSO wells 0.294, cell-free background 0.041
# [8] = arabinose 10000 nM, raw OD600 reference: median of DMSO wells 0.264, cell-free background 0.041
# [9] = arabinose 100000 nM, raw OD600 reference: median of DMSO wells 0.201, cell-free background 0.041
# [10] = arabinose 1000000 nM, raw OD600 reference: median of DMSO wells 0.193, cell-free background 0.041
# [11] = arabinose 10000000 nM, raw OD600 reference: median of DMSO wells 0.146, cell-free background 0.041
# [12] = arabinose induction (level): High, raw OD600 reference: median of DMSO wells 0.331, cell-free background 0.041
# [13] = arabinose induction (level): Low, raw OD600 reference: median of DMSO wells 0.417, cell-free background 0.041
# [14] = arabinose induction (level): High, raw OD600 reference: median of DMSO wells […], cell-free background 0.041
# [15] = arabinose induction (level): Low, raw OD600 reference: median of DMSO wells 0.227, cell-free background 0.041
# [16] = arabinose 100 nM, raw OD600 reference: median of DMSO wells 0.413, cell-free background 0.052
# [17] = arabinose 10000000 nM, raw OD600 reference: median of DMSO wells […], cell-free background 0.052
Structure (SMILES),growth [1],"growth [2, 7]","growth [2, 8]","growth [2, 9]","growth [2, 10]","growth [2, 11]","growth [3, 12]","growth [3, 13]","growth [4, 14]","growth [4, 15]",growth [5],"growth [6, 16]","growth [6, 17]"
CNCC(O)c1ccc(O)c(O)c1 (stereo not drawn) [Racepinephrine HCl],0.243 ± 0.0062,0.302 ± 0.0045,0.291 ± 0.0096,0.199 ± 0.0083,0.186 ± 0.0042,0.155 ± 0.0036,0.27 ± 0.052,0.44 ± 0.018,0.193 ± 0.0072,0.273 ± 0.06,0.605 ± 0.029,0.4177 ± 0.0019,0.288 ± 0.015
CN(C)c1nc(N(C)C)nc(N(C)C)n1 [Altretamine],0.251 ± 0.0091,0.315 ± 0.018,0.254 ± 0.0079,0.209 ± 0.0047,0.176 ± 0.008,0.163 ± 0.009,0.475 ± 0.017,0.436 ± 0.037,0.217 ± 0.015,0.267 ± 0.019,0.618 ± 0.023,0.404 ± 0.017,0.317 ± 0.02
Cc1ncc([N+](=O)[O-])n1CC(C)O (stereo not drawn) [Secnidazole],0.2401 ± 0.001,0.304 ± 0.012,0.272 ± 0.015,0.201 ± 0.0071,0.188 ± 0.0085,0.137 ± 0.0015,0.369 ± 0.026,0.466 ± 0.031,0.2001 ± 0.001,0.216 ± 0.024,0.4475 ± 0.003,0.4049 ± 0.0029,0.327 ± 0.0064
Cc1c(NC(=O)c2cccnc2)c(=O)n(-c2ccccc2)n1C [Nifenazone],0.251 ± 0.0067,0.305 ± 0.0092,0.27 ± 0.0045,0.212 ± 0.024,0.183 ± 0.0036,0.1554 ± 0.001,0.309 ± 0.066,0.411 ± 0.1,0.192 ± 0.0073,0.262 ± 0.065,0.507 ± 0.062,0.413 ± 0.017,0.339 ± 0.011
Cn1c(=O)c2c(ncn2CCO)n(C)c1=O [Etofylline],0.254 ± 0.003,0.283 ± 0.0029,0.276 ± 0.016,0.228 ± 0.011,0.195 ± 0.0066,0.145 ± 0.0023,0.396 ± 0.053,0.425 ± 0.033,0.192 ± 0.0028,0.264 ± 0.098,0.509 ± 0.055,0.414 ± 0.0083,0.349 ± 0.0046
CCC(=O)O[C@]1(C(=O)SCF)[C@H](C)C[C@H]2[C@@H]3C[C@H](F)C4=CC(=O)C=C[C@]4(C)[C@@]3(F)[C@@H](O)C[C@@]21C [Fluticasone propionate],0.233 ± 0.0036,0.29 ± 0.013,0.274 ± 0.021,0.21 ± 0.012,0.201 ± 0.013,0.149 ± 0.0044,0.258 ± 0.058,0.36 ± 0.046,0.199 ± 0.015,0.239 ± 0.04,0.576 ± 0.026,0.453 ± 0.01,0.381 ± 0.034
COc1cc(-c2ccc(=O)[nH]n2)ccc1OC(F)F [Zardaverine],0.14 ± 0.0036,0.173 ± 0.0042,0.188 ± 0.013,0.17 ± 0.021,0.171 ± 0.0067,0.147 ± 0.0091,0.211 ± 0.014,0.162 ± 0.014,0.16 ± 0.012,0.176 ± 0.018,0.442 ± 0.044,0.401 ± 0.0082,0.35 ± 0.011
N=C(NCCCCCCNC(=N)NC(=N)Nc1ccc(Cl)cc1)NC(=N)Nc1ccc(Cl)cc1 [Chlorhexidine],0.04463 ± 0.00035,0.0435 ± 0.00051,0.0456 ± 0.003,0.0447 ± 0.0014,0.04363 ± 0.00015,0.0449 ± 0.0005,0.0592 ± 0.0021,0.0584 ± 0.0011,0.0506 ± 0.0011,0.0542 ± 0.0085,0.0486 ± 0.0014,0.04807 ± 5.8e-05,0.054 ± 0.0013
CN1CCC(=C2c3ccccc3CC(=O)c3sccc32)CC1 [Ketotifen fumarate],0.196 ± 0.0062,0.254 ± 0.0091,0.246 ± 0.01,0.206 ± 0.032,0.131 ± 0.0024,0.143 ± 0.0042,0.198 ± 0.036,0.39 ± 0.042,0.239 ± 0.043,0.217 ± 0.02,0.54 ± 0.048,0.405 ± 0.0086,0.303 ± 0.017
Nc1ncnc2c1ncn2[C@@H]1O[C@H](CO)[C@@H](O)[C@@H]1O [Vidarabine],0.206 ± 0.012,0.273 ± 0.022,0.243 ± 0.011,0.145 ± 0.0058,0.148 ± 0.0035,0.138 ± 0.004,0.36 ± 0.077,0.383 ± 0.0057,0.171 ± 0.03,0.21 ± 0.048,0.535 ± 0.069,0.429 ± 0.012,0.306 ± 0.0082
CC(C)(C)CC(C)(C)c1ccc(OCCOCC[N+](C)(C)Cc2ccccc2)cc1 [Benzethonium chloride],0.0416 ± 0.00072,0.0415 ± 0.0011,0.0413 ± 0.0002,0.0425 ± 0.0011,0.04103 ± 0.00021,0.0418 ± 0.00044,0.0499 ± 0.00098,0.0496 ± 0.0017,0.0485 ± 0.0028,0.0496 ± 0.0014,0.04753 ± 0.00035,0.0552 ± 0.0016,0.0504 ± 0.00059

# — the supplement of paper PMC9262897, “Low-cost anti-mycobacterial drug discovery using engineered E. coli” (Nature Communications, 2022)
